Assay results reported in PubChem BioAssay AID588325 (National Center for Advancing Translational Sciences (NCATS), 2011).
Results filed as inconclusive are left out. The source made the active and inactive calls. The call rests on the fitted dose curve; in most records, active means well fitted curve in the direction sought with a large enough effect; inconclusive means small, poorly fitted or top-dose-only effect, or effect the other way, or another doubt; inactive means no such curve, though single readings can be large or run the other way.

Assay: Confirmatory Assay to Find Inhibitors of T. brucei phosphofructokinase: Cytotoxictity in KB-3-1
Details: KB-3-1 human cells cytotoxicity counter-screen; series mostly up to 46.1 µM; activity change, negative = cytotoxicity: at the top concentration
Text: Various species of the protozoan family Trypanosomatidae are responsible for a range of serious human diseases in tropical and subtropical areas of the world. […] Many of the disorders caused by trypanosomatids are fatal if left untreated, but most currently used drugs are inefficient and toxic.
Oxidative metabolism involving the mitochondrial tricarboxylic acid cycle and oxidative phosphorylation are repressed in these parasites, and recent RNA interference (RNAi) experiments have shown that even partial depletion of certain individual glycolytic enzymes can lead to the death of cultured parasites. One such glycolytic enzyme, phosphofructokinase (PFK), catalyzes the formation of fructose-1,6-bisphosphate (F1,6BP) and ADP from fructose-6-phosphate (F6P) and ATP, and in many metabolic circumstances makes an important contribution to the control of flux through the glycolytic pathway. As a specific glycolytic target, PFK is particularly attractive as it catalyzes the first irreversible step in glycolysis, and structural and kinetic studies have shown very substantial and essential differences from corresponding host enzymes, allowing for the discovery of parasite-selective inhibitors.
Confirmed qHTS active compounds were tested for toxicity against the KB-3-1 human cervical carcinoma cell lines. This line havs historically been used as representative human cells in in vitro Trypanosoma assays, and so provide a relevant surrogate for human cells in testing Tb PFK inhibitor toxicity.
NIH Chemical Genomics Center [NCGC]
NIH Molecular Libraries Probe Centers Network [MLPCN]
Assay Submitter (PI): Malcom Walkinshaw, University of Edinburg
KB-3-1 cells were dispensed into white solid 1536-microwell plates in 5 uL media (high glucose DMEM, 10% FBS) with a Thermo Multidrop. The plates were incubated at 37 degrees Celsius for 2 hours, and subsequently treated with compounds using the Kalypsys pin tool, delivering 23 nL of test compounds to each well. The plates were then incubated for an additional 72 hours at 37 degrees Celsius. Cytotoxicity was assessed by adding 2.5 uL of Cell-Titer Glo (Promega, Madison, WI) via Multidrop, incubating at room temperature for 10 min and reading luminescence on the Perkin Elmer ViewLux using a 1 second exposure and 1x binning. DMSO-treated cells were included as negative control, while media-only wells were used as a positive control equivalent to 100% cell toxicity for the sake of data normalization.

Compound | activity change, negative = cytotoxicity
Cc1cc(NS(=O)(=O)CCNC(=O)Cc2ccc(Cl)c(Cl)c2)no1 | 11.2% (inactive)
COc1ccc(CC(=O)Nc2ccc(S(=O)(=O)Nc3cc(C)on3)cc2)cc1C | -9.25% (inactive)
Cc1cc(NS(=O)(=O)c2ccc(NC(=O)Cc3ccc(C)c(C)c3)cc2)no1 | -4.17% (inactive)
Cc1cc(NS(=O)(=O)c2ccc(NC(=O)C(C)(C)c3ccc(Cl)c(Cl)c3)cc2)no1 | 13.5% (inactive)
O=C(Cc1ccc(Cl)c(Cl)c1)Nc1ccc(S(=O)(=O)O)cc1 | 6.38% (inactive)
Cc1cc(NS(=O)(=O)Cc2ccc(NC(=O)Cc3ccc(Cl)c(Cl)c3)cc2)no1 | -0.6% (inactive)
Cc1cc(NS(=O)(=O)c2ccc(NCCc3ccc(Cl)c(Cl)c3)cc2)no1 | 2.76% (inactive)
Cc1cc(NS(=O)(=O)c2ccc(NC(=O)Cc3ccc4ccccc4c3)cc2)no1 | 9.72% (inactive)
Cc1cc(NS(=O)(=O)c2ccc(NC(=O)Cc3ccc(C)c(F)c3)cc2)no1 | -3.65% (inactive)
Cc1cc(NS(=O)(=O)c2ccc(NC(=O)Cc3ccc(Cl)c(F)c3)cc2)no1 | -4.78% (inactive)
Cc1cc(NS(=O)(=O)c2ccc(NC(=O)CCc3ccc(Cl)c(Cl)c3)cc2)no1 | -12.1% (inactive)
Cc1cc(NS(=O)(=O)C2CCN(C(=O)Cc3ccc(Cl)c(Cl)c3)CC2)no1 | -7.05% (inactive)
Cc1cc(N[S+](=O)([O-])c2ccc3cc(NC(=O)Cc4ccc(Cl)c(Cl)c4)ccc3c2)no1 | -2.44% (inactive)
Cc1cc(NC(=O)c2ccc(NC(=O)Cc3ccc(Cl)c(Cl)c3)cc2)no1 | 0.287% (inactive)
O=C(Cc1ccc(Cl)c(Cl)c1)Nc1ccc(S(=O)(=O)Nc2ccon2)cc1 | -0.619% (inactive)
COc1ccc(CC(=O)Nc2ccc(S(=O)(=O)Nc3cc(C)on3)cc2)cc1OC | -4.67% (inactive)
Cc1cc(NS(=O)(=O)c2ccc(NS(=O)(=O)Cc3ccc(Cl)c(Cl)c3)cc2)no1 | 7.09% (inactive)
Cc1cc(NS(=O)(=O)c2ccc(N(C)C(=O)Cc3ccc(Cl)c(Cl)c3)cc2)no1 | -0.538% (inactive)
O=C(Cc1ccc(Cl)c(Cl)c1)Nc1ccc(S(=O)(=O)Nc2cccc(C(=O)O)c2)cc1 | 11.4% (inactive)
Cc1cc(NS(=O)(=O)c2ccc(C(=O)NCc3ccc(Cl)c(Cl)c3)cc2)no1 | 21.8% (inactive)
Cc1cc(NS(=O)(=O)c2ccc(NC(=O)Cc3ccc(Cl)cc3Cl)cc2)no1 | 5.04% (inactive)
Cc1cc(NS(=O)(=O)c2ccc(NC(=O)Cc3ccc(Cl)cc3)cc2)no1 | -0.216% (inactive)
O=C(Cc1ccc(Cl)c(Cl)c1)Nc1ccc(S(=O)(=O)Nc2ccc(C(=O)O)cc2)cc1 | 8.3% (inactive)
Cc1cc(NS(=O)(=O)c2ccc(NC(=O)Cc3ccc(Cl)c(Cl)c3)cc2)n(C)n1 | 4.89% (inactive)
O=C(Cc1ccc(Cl)c(Cl)c1)Nc1ccc(S(=O)(=O)Nc2cncnc2)cc1 | 5.74% (inactive)
Cc1cc(NS(=O)(=O)c2cccc(NC(=O)Cc3ccc(Cl)c(Cl)c3)c2)no1 | -5.11% (inactive)
Cc1cc(NS(=O)(=O)c2ccc(NC(=O)Cc3cccc(Cl)c3)cc2)no1 | -2.52% (inactive)
Cc1cc(NS(=O)(=O)c2ccc(NC(=O)c3ccc(Cl)c(Cl)c3)cc2)no1 | -2.15% (inactive)
